Measured values taken from PubChem BioAssay AID1508600 (Functional Genomics Laboratory (NCATS/FGL), 2020).
The whole screen tested about 53,000 sequences, of which about 3,700 (7%) were called active. This is one part of a sample in which actives are shown more often than they occur. A number with no mark means an inactive call.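 Rule for the calls: active = gene knockdowns whose robust z-score for IL-1 alpha signal is at least 2 or at most -2, so actives lie on both sides; inactive = the rest.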

Test: Components of the Cytosolic LPS Sensing Pathway: Gene Identification via Genome-wide siRNA Screen;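 note: robust z of the log signal after scaling to non-targeting control siRNA wells of the plate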
Conditions: RAW264.7 macrophages, IL-1a HTRF, actives lie on both sides, screened at 100 nM (by protocol), cells primed 5 h with Pam3CSK4 first
Procedure, shortened: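 Supernatant IL-1a by HTRF from RAW264.7 cells primed with Pam3CSK4 (5 hours) and transfected with LipidA (24 hour) after 48h siRNA knockdown at 100 nM; cell viability checked with CellTiter-Glo.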

For GGACUGUGGAUAACCUGCUTT against Hspb2, the z-score was -2.55 (active).
In the case of GCAGAGUUACAAGCUUUUATT against Diaph3, the z-score is reported as -4.98 (active).
In the case of CCUCGUAUUAGAUGAUGCATT against Snrpe, the z-score is reported as -2.79 (active).
With GGAUCCAAGGUGAAAAUAUTT against Fam131a the z-score was -2.25 (active).
For GGGAAAAUGGAAAAUACAUTT against Emc3, the z-score was 2.59 (active).
In the case of GCUCUACCCUGAAGAUAUATT against Immt, the z-score is reported as 2.44 (active).
For GGAGCUAAACUCCUUGAAGTT against Slc22a4, the z-score was 2.07 (active).
For GGCGCAUUAGCAGAGACUGTT against Mrps5, the z-score was 4.17 (active).
In the case of GCCAAGAAUAGCAUUACUGTT against Abraxas1, the z-score is reported as -2.45 (active).
In the case of CGAGCUUAUCAUCAGCGACTT against Polr2f, the z-score is reported as -2.74 (active).
With GGUCAAUGGAGUAGAUUUATT against Pard3 the z-score was 2.24 (active).
For “GGUCAUGAAAAUUAAAGCATT against 1110059G10Rik”, the z-score was -2.31 (active).
In the case of CCUGAGUCUCGGUUCACAATT against Kif12, the z-score is reported as -2.13 (active).
With CCUCAGAAAAAGCCUAUAGTT against Kcnj3 the z-score was -2.13 (active).
In the case of “GGGCCUGUAAUGGUGUACATT against B230317F23Rik”, the z-score is reported as 2.56 (active).
In the case of GGAACUCCAGCUUUUGGUCTT against Sox13, the z-score is reported as 2.51 (active).
With GCAGACUAAAAUCACGACATT against Ednra the z-score was 2.62 (active).
In the case of GGUAAACAUGUCUAUGACUTT against Fpr-rs7, the z-score is reported as -2.09 (active).
With GGCAGAUAAAGAUGGAGCATT against Ndp the z-score was 3.69 (active).
With GGCUUAAAGGUCCUGUGCUTT against Ighmbp2 the z-score was -2.89 (active).
With GCAAGAUCCCGACACAUACTT against Tead4 the z-score was -2.22 (active).
For GGUGCGUCCUGAAAUCAUCTT against Txndc12, the z-score was -2.52 (active).
With GGAUCUUCAAUUCGUUGGUTT against Cachd1 the z-score was 2.75 (active).

In order of rising z-score:
1. GGACUUUGGUUUUUGUAAGTT against Vasn  -1.72
2. GGUCUCACAGCAGUACUCATT against Clk4  -1.46
3. GGCAGUAGCCUUGUCUGUCTT against Prrx2  -1.42
4. GGAUCAUUCCUUUGGUUAGTT against Fabp5  -1.34
5. GGACACAGGGUCUCUUACATT against Msrb2  -1.25
6. GGUGUAAUUGGGAAAAUUCTT against Inpp5f  -1.17
7. CCCUGGAUUGAGGAUCGUUTT against Mrgpra8  -1.14
8. CGGUAGAAGGCUUAGGCAATT against Aox1  -0.922
9. GGGUGCCUAGCAGAUGAACTT against Sp110  -0.912
10. GGAAUGGAUCCUGAUGAUATT against Spcs2  -0.877
11. GGUUUGGAUGUGAAACAAGTT against Myot  -0.861
12. GGAGAUCAUGUCAAAAAAGTT against Ibtk  -0.848
13. GGAUAGUUUGGUAAUGAAATT against Cds1  -0.748
14. CCUCAGAACAAAUGAAAAUTT against Nlk  -0.62
15. GGUUAUGGUUUUGUUGACUTT against Rbms1  -0.606
16. GGUUUUAAGUUCUAGGGAATT against Olfr1288  -0.599
17. GCCCAAGAAUGUGCCUUAUTT against Olfr1278  -0.578
18. GCUGAUUAACCCUCAGUAUTT against Gpc6  -0.531
19. GCACAGUGUAACUUAGGGCTT against Cenpb  -0.525
20. GCCACUCAAAGUUCGAAGGTT against Tmem51  -0.515
21. CCCGCUAUUACGUUUUUCUTT against Mtarc2  -0.498
22. GCUCCGGAACAGAUAAAACTT against Kat14  -0.485
23. CGGGCUAUCUGGAACUAUATT against Sesn1  -0.466
24. GAUUUCAAGAUCCAGACUCTT against Riiad1  -0.435
25. GGCCAACACUAACACAGACTT against Tmem268  -0.357
26. GGAGGAAUCAAAGGCUCCUTT against Slc39a5  -0.319
27. GGCAAGUUGACCGUGUUUUTT against Dtnb  -0.307
28. GGCUAAGGGUAACGUGCUGTT against Bri3  -0.263
29. GGCUCUAACAUGACAAUUUTT against Hyal1  -0.251
30. GGCACAUUAGUAGAACACATT against Sorcs2  -0.243
31. GGAAAACCAGCUAAUUAUCTT against Ptger3  -0.23
32. GGCUCCUGUAAUGCUAACUTT against Zfp715  -0.191
33. GAUAUCACGGUCAUCUGUCTT against Pde6h  -0.19
34. GCUCGAUCAUGGGCCUAUATT against Crls1  -0.189
35. GGCUUUAAUGCCUGUAUUATT against Ilvbl  -0.185
36. GGUGAAACAGCGAAUAGGUTT against Zfp428  -0.168
37. GGACAAUGUUGAAUCCUGUTT against Rrp15  -0.155
38. GGCAGUAACUUAAAACAGATT against Mecp2  -0.139
39. GGUCCAAAGAAAGACCCAUTT against Cypt4  -0.131
40. GGUCAUAGCAUCUACGGCUTT against Gm4793  -0.11
41. GGUUUAUGCAAUGAAGCUUTT against Rock2  -0.0928
42. GGCCAACCUGUUCAUCAGCTT against Bdkrb1  -0.0817
43. GGCUUUCCGCGCUAUUGAUTT against Pcmtd2  -0.027
44. GGAUUUUAGUGAAUUCCAUTT against Asah1  0.0675
45. GGAGAAUUAAAAUGUGAAGTT against Hsd17b4  0.161
46. GGCAGGUGAAUGUGGUAGATT against Btbd17  0.165
47. GCAUACGAUAUCACCAUAUTT against Dsg1a  0.173
48. CCUGCGCUUCUGACUAUCUTT against Dcbld1  0.18
49. GGCUAGAGAAAUAGUGUUGTT against Reep1  0.218
50. GGAGAAAGACAACUUCCUATT against Clec7a  0.239
51. CCUCGUUCCUUUGAAAUCATT against Gfi1  0.255
52. GAACACAAAUCUAGUAGACTT against Olfr1109  0.278
53. GGCCUUGCUUUCAUAAAGUTT against Mrpl49  0.348
54. GCACGAUGUACCUGAAUCUTT against Ifitm5  0.387
55. GCUAUGUGAAUUUGUAUGATT against Parp11  0.398
56. GGUGAUGAAAAGAAUUGCATT against Pitrm1  0.417
57. GGCUCAAGACUUAAAUUCATT against Olfr1100  0.437
58. GGAGCUAAACCAAUGGCAATT against Txndc15  0.479
59. CCACAAAACUAAGACACCUTT against P2ry6  0.587
60. CGGGAUAUCAUUCUCCAUATT against Lnpep  0.62
61. GGCCACCAUUUCUGAAAUCTT against Tecr  0.714
62. GGAAAAGAUAACUCAGACATT against Hrg  0.727
63. CCCUCAAUCUAACAGUGCATT against Dsg1b  0.75
64. GCAAGUGUAGAUAAAGUAUTT against Msi2  0.751
65. GGUUGAUGAAAAAACUGUATT against Itsn2  0.755
66. GCAUGUUUACCUCAAAGUGTT against Cd209e  0.843
67. GGAUCUCGAGUCUCAUCUCTT against Ccdc166  0.851
68. CCUGCUCUAGAGAAGAAGUTT against Naxe  0.879
69. GGAGACCUGGCAAAUGUAATT against Dctn5  0.884
70. GGAUCUGACAGCUCAUUUUTT against Casp7  1.01
71. GGUUGAAGAGCAUGAGAGCTT against A330041J22Rik  1.01
72. GCAGUCACCUUCAAAAAAATT against Zfp960  1.08
73. CGAUACCCAACUGUUGAAATT against Ap5m1  1.12
74. CCUACUGGUUGAAAAUAUUTT against Tceanc2  1.16
75. CCGGAAGAGCUUGCUUUAUTT against Sgpp2  1.19
76. GGAUACUUUAUGGUAUUUCTT against 9130023H24Rik  1.45
77. GGGCUUUAUUCAUCCACUCTT against 1700067P10Rik  1.52
78. GGAAGACACUCCUCUGCUCTT against Oca2  1.63
79. GGAAUUGUAGAAAGUGUUGTT against Adh4  1.66
80. GCUGAAAGAAUUCGUGGACTT against Phf2  1.69
81. GGGUAGCUACGAAGAGGAATT against Ros1  1.72
82. CUAAAUGCCUCCUACCUUUTT against Krtap4-16  1.89
83. GGUGGUUAAAUGGUUUUAATT against Prkg2  1.98
84. GGAAAGUGUGUGUUAUAUUTT against Zfp358  1.98
85. GGAAUCUCGGAGGAAAACUTT against Hyou1  1.99
